Assay outcomes: PubChem, National Center for Advancing Translational Sciences (NCATS)
D1 antag: human D1 dopamine receptor antagonism; P21728; hit rate 3.2% among 360,000; HEK293 TREx D1 cells, calcium flux, dopamine EC80; hits give low values; AID 504652; activity change, negative = inhibition, % at 10 µM; in the data active = activity change below about -30%; also: % is scaled to controls: 0 for no effect and ±100 for the full control effect
Target sequence (P21728 whole entry, looked up): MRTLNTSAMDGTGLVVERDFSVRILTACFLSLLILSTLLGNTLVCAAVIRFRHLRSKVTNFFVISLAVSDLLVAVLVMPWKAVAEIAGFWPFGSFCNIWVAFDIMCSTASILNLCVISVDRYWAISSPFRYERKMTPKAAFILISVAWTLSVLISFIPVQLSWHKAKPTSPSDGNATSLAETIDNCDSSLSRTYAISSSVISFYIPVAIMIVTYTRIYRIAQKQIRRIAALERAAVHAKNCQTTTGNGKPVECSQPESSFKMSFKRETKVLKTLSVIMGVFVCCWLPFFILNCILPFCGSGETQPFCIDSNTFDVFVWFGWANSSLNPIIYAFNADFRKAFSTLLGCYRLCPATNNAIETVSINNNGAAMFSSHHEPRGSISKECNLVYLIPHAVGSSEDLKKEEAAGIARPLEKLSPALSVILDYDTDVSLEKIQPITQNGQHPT
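Tetracycline-induced HEK293 T-REx cells with force-coupled D1 receptor were loaded with a no-wash calcium dye. Compound was added after a 10 s baseline and read kinetically for 180 s; EC80 dopamine was then added and calcium flux followed another 180 s.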
TRHR enhancer: allosterically enhances the human TRH receptor. P34981. TRHR cells, fluo-8 calcium fluorescence, EC20 TRH enhancement. enhancement, % at 2 µM. hit rate 0.66% among 360,000; in the data active = enhancement above about 30%; also: 0% is about no effect
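Enhancer read-out: after compound pinning and an initial kinetic agonist-mode read, an EC20 of TRH (10 nM final) was injected and fluo-8 calcium signal (Ex 480/Em 530) followed at 1 s/cycle for 100 cycles in TRHR-expressing cells.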
TRHR ag: activates the human TRH receptor. P34981. TRHR cells, calcium flux fluo-8, FDSS agonist mode. hit rate 0.18% among 360,000. activation, % at 2 µM; also: 0% is about no effect
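Agonist-mode FDSS calcium read (Ex 480/Em 530, 1 s cycles) in 1536-well TRHR cells with fluo-8 dye, after 10-cycle baseline and 23 nL compound addition; TRH at EC20 (10 nM final) added afterwards for the enhancer phase.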
D1 agonist: human D1 receptor agonism; P21728; HEK293 T-REx D1 cells, calcium flux, agonist mode; activation, % at 2 µM; hit rate 1% among 360,000; AID 504660; also: 0% is about no effect
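Inducible HEK293 T-REx D1 cells, force-coupled to calcium signalling, were plated at 4000 cells/well with tetracycline and held overnight at 30 C. After no-wash calcium dye loading, compound-evoked calcium rise over 180 s flagged agonists.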
D1 PAM: human D1 dopamine receptor positive modulation; potentiation, % at 10 µM; P21728; hit rate 0.036% among 360,000; HEK293 TREx D1 cells, calcium flux, dopamine EC20 potentiation; in the data active = potentiation above about 30%; also: 0% is about no effect
* hit, by the source's call; · = not tested or not shown. Compounds with a hit are over-represented: about 4.7% of the library has one in this group of screens. Rule as the data show it, unless noted: active = activation above about 30%; inactive = the rest.

SMILES	D1 antag	TRHR enhancer	TRHR ag	D1 agonist	D1 PAM
Cc1ccc(NC(=O)NCCN2CCCCC2)cc1	3.2	-1.8	-0.1	2.9	-3.2
Cc1c([N+](=O)[O-])cc(C(=O)Nc2ccc(Cc3ccncc3)cc2)cc1[N+](=O)[O-]	0.6	-3.8	-0.1	16.6	-3.5
O=C(COC(=O)Cc1ccccc1F)Nc1ccc2c(c1)OCCO2	-27.4	10.7	-0.2	5.2	-10.8
CC(NC(=S)Nc1cccc(C(F)(F)F)c1)C(C)(C)C (configuration not stated)	-34.6*	-3.5	0.4	18.1	-8.9
CCCOC(=O)CCCCCCCCC(O)CN1CCCCC1 (configuration not stated)	-56.0*	0.2	0.3	54.4*	-1.5
CCN1CCN(c2c(S(=O)(=O)c3ccc(C)c(C)c3)cnc3cc(OC)c(OC)cc23)CC1	-66.4*	3.6	0.0	0.1	-8.2
CCN1C(=O)/C(=c2\o/c(=C3\C=Cc4ccccc4N3CC)c(=O)n2CC)SC1=S	8.5	0.5	-0.3	1.0	-4.5
Cc1ccc(N(CC(=O)Nc2cc(C)ccc2C)S(C)(=O)=O)cc1	-38.4*	-2.9	0.0	2.6	1.4
CCN(CC)C(=O)CSc1nc(N)c(C(=O)Nc2ccc(OC)cc2)s1	-32.3*	6.1	-0.1	3.2	-1.1
CCOC(=O)c1c(NC(=O)CSc2nnc(-c3cccnc3)o2)sc(C(C)=O)c1C	-34.7*	13.8	0.1	1.5	4.7
CC(=O)Oc1cccc(N2C(=O)c3ccccc3C2=O)c1	-30.6*	2.8	-0.3	0.2	5.0
CCOc1cccc2cc(C(N)=O)c(=N)oc12	9.1	-0.8	0.6	-0.9	-4.7
Cc1ccc(Cn2c(=O)n(CCc3ccccc3)c(=O)c3sc4ccccc4c32)cc1	-5.0	-7.1	2.0	2.1	-1.9
O=[N+]([O-])c1cccnc1N1CCC(c2cc(-c3ccc(Cl)cc3)n[nH]2)CC1	-33.1*	-8.1	0.1	2.7	0.3
COCCn1c(SCC(=O)c2c[nH]c3ccccc23)nc2cc(C(=O)NCC(C)C)ccc2c1=O	3.3	-0.9	0.6	1.4	-2.2
Cn1c(=O)n(C)c2cc(NS(=O)(=O)c3ccccc3)c(NCc3ccccc3)cc21	-4.0	30.1*	-0.1	1.7	-5.0
CCOc1ccc(C2CC(c3c(O)c4ccccc4oc3=O)=NN2c2ccccc2)cc1OC (configuration not stated)	1.1	-0.6	23.8	35.7*	-0.1
COc1cc(/C=C2\CC/C(=C\c3ccc(OCCO)c(OC)c3)C2=O)ccc1OCCO	0.5	27.9	113.6*	99.3*	-1.5
Cc1cccc(C(=O)NC2CC3CCC(C2)N3C)c1 (configuration not stated)	-24.7	-1.5	0.8	3.4	-4.5
Cc1ccc(NC(=O)CCCSc2ccccc2)cc1S(=O)(=O)N1CCOCC1	-40.3*	13.9	0.6	3.6	-15.0
CCCCNC(=O)[C@]1(C)CCC[C@@]2(C)C3CC[C@@]4(C)C[C@]3(CCC21)CC4=O (some centres not stated)	·	13.6	-0.2	-4.0	1.8
Cc1cccc(OCc2ccc(-c3nc(C#N)c(NCCN(C)C)o3)o2)c1	-17.7	-6.8	-2.7	101.8*	3.0
COc1ccccc1N1CCN(C(=O)CCNS(=O)(=O)c2ccc3c(c2)CCN3C(=O)C2CC2)CC1	-8.9	3.8	-0.5	0.8	-4.1
Cc1ccc(NC(=O)CC2OC(=O)c3ccccc32)cc1S(=O)(=O)N1CCOCC1 (configuration not stated)	-0.5	11.2	0.8	2.0	7.8
COc1ccc(CNC(=O)c2ccc3c(c2)N(Cc2cccc(Cl)c2)C(=O)c2ccccc2S3)c(OC)c1	-27.7	-5.7	0.9	1.3	-2.5
SMILES	D1 antag	TRHR enhancer	TRHR ag	D1 agonist	D1 PAM
CCn1nc(NC(=O)COC)c2cc3cccc(C)c3nc21	-81.0*	1.2	-0.8	2.5	-3.5
N=c1c2c(-c3ccccc3)c(-c3ccccc3)n(Cc3ccco3)c2ncn1CCO	26.8	-4.1	0.3	2.1	-4.2
CCc1nc2nc(C)cc(Nc3cc(Cl)ccc3OC)n2n1	4.0	5.3	-1.2	-0.7	-1.0
C#CCOCCOCCOCCNc1nc(N2CCN(C(=O)CCCCCCCCCCNC(=O)Cn3cc(CCCCCN)nn3)CC2)nc(N2CCN(C(=O)CCCCCCCCCCNC(=O)[C@H]([C@@H](C)CC)n3cc(CCCCCN)nn3)CC2)n1	109.9	4.5	9.4	43.2*	20.3
CCOc1ccc(-n2c(C)c(C(=O)OC)c3cc(O)ccc32)cc1	6.9	-1.1	-0.3	1.5	3.7
COc1cc(/C=N/NC(=O)c2ccc(CSc3nc4ccccc4[nH]3)cc2)cc(OC)c1OC	-33.5*	3.9	-0.6	10.9	-9.9
COc1ccc(S(=O)(=O)N(CC(=O)Nc2ccccc2Br)Cc2ccccc2)cc1	15.1	0.8	1.7	44.0*	-0.1
CCOc1ccc(-c2nnc3ccc(SC(C)C)nn23)cc1	-42.3*	5.7	-1.5	2.1	-3.1
O=C(Nc1ccccc1C(F)(F)F)c1noc2c1CCCC2	-0.5	-2.1	-0.4	4.4	0.2
CSCC[C@H](NC(=O)OC(C)(C)C)c1nnc(SCc2cccc(F)c2)o1	-27.9	2.7	0.8	3.3	-4.3
O=C(NCc1ccc(F)cc1)c1c(O)c2cccc3c2n(c1=O)CCC3	1.6	-1.1	0.0	1.2	-3.6
O=C(NCCCN1CCOCC1)c1ccc2c(c1)N(Cc1cccc(Cl)c1)C(=O)c1ccccc1S2	-21.3	1.8	1.1	16.4	-1.4
Cc1ccccc1OCCC(=O)OCC(=O)NCCNC(=O)COC(=O)CCOc1ccccc1C	-43.3*	-2.1	0.0	14.1	-5.0
CC(=O)c1cccc(NC(=O)c2oc(=O)c3ccccc3c2-c2ccccc2)c1	-43.4*	-16.1	0.7	5.3	-1.6
CC1(C)CC(NC(=O)c2cccc(S(=O)(=O)N(Cc3ccccc3)c3ccccc3)c2)CC(C)(C)N1	10.2	8.3	0.3	6.3	1.4
Cc1ccc(S(=O)(=O)NCCC(=O)N2CCN(c3cccc(Cl)c3)CC2)cc1C	-30.3*	1.0	-0.2	6.2	3.4
Cc1ccc(NC(=O)COc2ccccc2C(=O)NCCN(C)C)cc1	2.1	-2.3	0.6	1.7	-0.8
O=C(O)CCCC(=O)Nc1ccc(Cl)cc1	-54.3*	10.2	1.0	3.9	-5.8
CCCCOC(=O)Nc1ccc2c(C)cc(=O)oc2c1	-6.1	40.1*	0.2	-1.3	10.4
Cc1cccc(-n2nnnc2SCC(=O)Nc2ccc(N3CCN(C)CC3)cc2)c1	-4.6	5.7	-0.6	2.8	-9.9
COc1ccc(CCNC(=O)CCCc2ccccc2)cc1	0.2	-4.0	-0.3	0.6	-14.2
COc1ccc(OC)c(NC(=O)CSc2nc(=O)n(CCN(C)C)c3c2CCC3)c1	·	-3.6	-0.1	-1.0	-0.3
COC(=O)c1cc2occc2n1CC(=O)Nc1cccc(SC)c1	-18.2	4.0	0.0	3.8	2.0
COc1ccccc1NC(=O)/C(=C/c1ccncc1)NC(=O)c1ccccc1	11.3	-1.7	-0.2	3.7	-3.9
CCOC(=O)c1ccc(NC(=O)N2CCc3ccccc3C2)cc1	-38.7*	-2.5	-0.2	12.7	-1.9
CCNC1=C(Cl)C(=O)c2ccccc2C1=O	-35.9*	-5.4	-1.2	7.4	-3.2
[N-]=[N+]=NC1CC(CO)OC1n1ccc(=O)[nH]c1=O (configuration not stated)	-7.2	-9.5	0.2	3.2	-2.6
COc1ccccc1NC(=O)Cn1c(=O)n(-c2cccc(Cl)c2)c(=O)c2c1c1cc(C)ccc1n2C	-4.5	-3.7	0.5	48.2*	2.6
COc1ccc(CCN(C)C(=O)CN2C(=O)NC3(CCCCCC3)C2=O)cc1OC	-59.6*	7.8	0.3	-0.8	-5.8
